Results from the supplement of paper PMC10849652.
About 7,900 targets were measured; listed, in parts, are those with a hit and a random draw of the rest. About 0.6% of all pairs of compound and target were hits.

Compound: c1cn2cc(-c3ccc4cn[nH]c4c3)nc(Nc3ccc(N4CCOCC4)cc3)c2n1 [entospletinib]
Experiment: log2 fold change, soluble protein after heating vs DMSO (PISA); higher = thermal stabilisation; K562 cells, 10 uM, 30 min; active = over 0.2 and 3.5 SD of the protein, either way, in both replicates (recomputed)
In short: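 K562 cells at 2×10^6 cells/mL were treated with 10 μM compound for 30 min. Aliquots were heated for 3 min across 48°C-58°C, pooled, and extracted in PBS with 0.5% NP-40 at 4°C; soluble protein was the supernatant after 21,000xg for 90 min. Soluble protein was quantified by TMTpro 16plex LC-MS/MS with channel sums equalised, and reported as log2 fold change in thermal stability against DMSO controls, with values from duplicates.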

Chain of UniProt Q96PV6 (Q96PV6 whole entry, looked up): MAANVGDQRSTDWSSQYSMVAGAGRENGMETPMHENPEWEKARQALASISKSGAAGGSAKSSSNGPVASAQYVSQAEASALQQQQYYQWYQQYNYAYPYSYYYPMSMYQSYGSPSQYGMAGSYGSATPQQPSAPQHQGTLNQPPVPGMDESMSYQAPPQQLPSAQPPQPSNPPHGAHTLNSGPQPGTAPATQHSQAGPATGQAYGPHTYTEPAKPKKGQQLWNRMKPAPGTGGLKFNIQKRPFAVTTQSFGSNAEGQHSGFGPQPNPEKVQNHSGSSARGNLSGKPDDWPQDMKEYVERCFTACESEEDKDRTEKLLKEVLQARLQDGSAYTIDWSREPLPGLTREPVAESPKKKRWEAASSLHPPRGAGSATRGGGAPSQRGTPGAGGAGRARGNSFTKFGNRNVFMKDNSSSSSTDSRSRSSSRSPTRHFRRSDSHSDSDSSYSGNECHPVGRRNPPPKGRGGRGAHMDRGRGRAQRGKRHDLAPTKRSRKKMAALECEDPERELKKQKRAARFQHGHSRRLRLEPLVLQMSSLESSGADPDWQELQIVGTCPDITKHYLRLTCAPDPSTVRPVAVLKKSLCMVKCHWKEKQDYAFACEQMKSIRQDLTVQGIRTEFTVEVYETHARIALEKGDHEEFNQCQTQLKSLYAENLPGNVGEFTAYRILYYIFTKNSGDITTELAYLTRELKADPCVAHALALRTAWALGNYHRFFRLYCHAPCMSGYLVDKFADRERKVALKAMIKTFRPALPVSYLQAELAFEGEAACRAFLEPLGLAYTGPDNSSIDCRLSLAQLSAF
Chain of UniProt P43362 (P43362 whole entry, looked up): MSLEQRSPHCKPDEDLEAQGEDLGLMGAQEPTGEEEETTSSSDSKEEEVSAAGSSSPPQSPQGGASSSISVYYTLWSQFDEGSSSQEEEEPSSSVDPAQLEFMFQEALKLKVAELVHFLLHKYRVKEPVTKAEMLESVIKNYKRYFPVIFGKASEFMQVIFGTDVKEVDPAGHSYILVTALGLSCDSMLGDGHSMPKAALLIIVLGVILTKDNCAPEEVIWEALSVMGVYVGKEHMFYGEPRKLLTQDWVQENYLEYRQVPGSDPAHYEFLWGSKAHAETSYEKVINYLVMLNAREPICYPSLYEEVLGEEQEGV
Chain of UniProt P13473 (P13473 whole entry, looked up): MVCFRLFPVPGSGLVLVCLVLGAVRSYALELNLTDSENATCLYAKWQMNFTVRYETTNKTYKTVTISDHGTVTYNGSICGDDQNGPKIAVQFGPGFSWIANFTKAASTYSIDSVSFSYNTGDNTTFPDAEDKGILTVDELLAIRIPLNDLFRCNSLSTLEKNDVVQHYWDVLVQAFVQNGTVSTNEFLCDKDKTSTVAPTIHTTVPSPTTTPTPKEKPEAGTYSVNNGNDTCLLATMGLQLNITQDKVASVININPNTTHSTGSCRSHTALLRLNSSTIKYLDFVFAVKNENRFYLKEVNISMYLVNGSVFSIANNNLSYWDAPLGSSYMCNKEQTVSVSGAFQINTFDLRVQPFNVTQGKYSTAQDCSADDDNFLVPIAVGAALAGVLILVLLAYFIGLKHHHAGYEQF
Chain of UniProt Q16539 (Q16539 whole entry, looked up): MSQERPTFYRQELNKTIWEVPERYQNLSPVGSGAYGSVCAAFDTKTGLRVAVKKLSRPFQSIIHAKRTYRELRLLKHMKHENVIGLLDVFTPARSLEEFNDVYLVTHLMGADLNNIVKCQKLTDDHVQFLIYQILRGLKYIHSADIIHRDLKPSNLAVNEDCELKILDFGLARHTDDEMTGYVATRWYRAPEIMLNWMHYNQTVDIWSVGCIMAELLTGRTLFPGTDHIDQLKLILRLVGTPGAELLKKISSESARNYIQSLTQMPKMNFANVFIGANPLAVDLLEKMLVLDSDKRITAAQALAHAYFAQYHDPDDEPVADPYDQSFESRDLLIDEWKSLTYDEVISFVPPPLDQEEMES
Chain of UniProt Q8TDD5 (Q8TDD5 whole entry, looked up): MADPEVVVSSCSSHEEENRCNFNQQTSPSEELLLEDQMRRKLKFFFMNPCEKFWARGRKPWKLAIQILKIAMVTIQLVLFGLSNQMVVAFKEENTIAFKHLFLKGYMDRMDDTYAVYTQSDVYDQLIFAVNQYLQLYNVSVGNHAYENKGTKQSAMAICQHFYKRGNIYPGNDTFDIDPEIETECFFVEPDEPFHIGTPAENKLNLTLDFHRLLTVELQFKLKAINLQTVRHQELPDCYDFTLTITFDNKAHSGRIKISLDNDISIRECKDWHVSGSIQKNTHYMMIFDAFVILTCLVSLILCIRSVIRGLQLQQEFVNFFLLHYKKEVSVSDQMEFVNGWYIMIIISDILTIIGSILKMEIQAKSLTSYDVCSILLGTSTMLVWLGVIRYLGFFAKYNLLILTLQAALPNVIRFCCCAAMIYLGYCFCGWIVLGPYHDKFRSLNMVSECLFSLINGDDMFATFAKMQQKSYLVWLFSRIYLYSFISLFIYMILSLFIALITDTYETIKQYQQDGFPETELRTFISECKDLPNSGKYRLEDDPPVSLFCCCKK
Chain of UniProt P07948 (P07948 whole entry, looked up): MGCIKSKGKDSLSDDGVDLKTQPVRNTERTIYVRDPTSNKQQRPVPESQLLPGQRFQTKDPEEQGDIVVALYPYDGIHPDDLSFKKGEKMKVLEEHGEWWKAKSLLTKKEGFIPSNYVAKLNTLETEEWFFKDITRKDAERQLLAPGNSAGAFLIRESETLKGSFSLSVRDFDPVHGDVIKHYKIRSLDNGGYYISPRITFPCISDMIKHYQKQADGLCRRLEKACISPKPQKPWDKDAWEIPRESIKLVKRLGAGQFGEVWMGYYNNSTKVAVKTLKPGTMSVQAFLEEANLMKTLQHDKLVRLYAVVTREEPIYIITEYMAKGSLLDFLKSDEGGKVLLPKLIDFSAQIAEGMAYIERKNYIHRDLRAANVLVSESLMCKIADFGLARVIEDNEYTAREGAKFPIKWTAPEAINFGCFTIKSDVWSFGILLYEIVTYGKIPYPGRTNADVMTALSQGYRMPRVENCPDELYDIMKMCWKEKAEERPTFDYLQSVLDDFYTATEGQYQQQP
Chain of UniProt Q2M2Z5 (Q2M2Z5 whole entry, looked up): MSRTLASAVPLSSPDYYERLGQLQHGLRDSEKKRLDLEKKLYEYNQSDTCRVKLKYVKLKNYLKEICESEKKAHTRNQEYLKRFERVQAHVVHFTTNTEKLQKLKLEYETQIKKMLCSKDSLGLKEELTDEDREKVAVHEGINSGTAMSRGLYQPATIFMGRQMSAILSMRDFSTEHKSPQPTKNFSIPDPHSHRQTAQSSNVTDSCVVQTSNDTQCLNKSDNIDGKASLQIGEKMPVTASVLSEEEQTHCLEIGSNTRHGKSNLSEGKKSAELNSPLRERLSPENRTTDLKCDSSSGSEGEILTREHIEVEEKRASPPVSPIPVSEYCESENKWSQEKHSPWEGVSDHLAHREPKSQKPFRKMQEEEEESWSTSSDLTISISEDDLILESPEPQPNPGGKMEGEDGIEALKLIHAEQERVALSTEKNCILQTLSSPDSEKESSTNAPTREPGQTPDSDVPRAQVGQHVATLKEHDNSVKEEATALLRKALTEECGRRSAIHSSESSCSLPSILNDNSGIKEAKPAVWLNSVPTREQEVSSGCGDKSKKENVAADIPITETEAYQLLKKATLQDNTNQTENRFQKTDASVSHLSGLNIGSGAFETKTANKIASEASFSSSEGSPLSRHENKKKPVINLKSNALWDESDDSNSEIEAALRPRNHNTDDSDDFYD
Chain of UniProt P27816 (P27816 whole entry, looked up): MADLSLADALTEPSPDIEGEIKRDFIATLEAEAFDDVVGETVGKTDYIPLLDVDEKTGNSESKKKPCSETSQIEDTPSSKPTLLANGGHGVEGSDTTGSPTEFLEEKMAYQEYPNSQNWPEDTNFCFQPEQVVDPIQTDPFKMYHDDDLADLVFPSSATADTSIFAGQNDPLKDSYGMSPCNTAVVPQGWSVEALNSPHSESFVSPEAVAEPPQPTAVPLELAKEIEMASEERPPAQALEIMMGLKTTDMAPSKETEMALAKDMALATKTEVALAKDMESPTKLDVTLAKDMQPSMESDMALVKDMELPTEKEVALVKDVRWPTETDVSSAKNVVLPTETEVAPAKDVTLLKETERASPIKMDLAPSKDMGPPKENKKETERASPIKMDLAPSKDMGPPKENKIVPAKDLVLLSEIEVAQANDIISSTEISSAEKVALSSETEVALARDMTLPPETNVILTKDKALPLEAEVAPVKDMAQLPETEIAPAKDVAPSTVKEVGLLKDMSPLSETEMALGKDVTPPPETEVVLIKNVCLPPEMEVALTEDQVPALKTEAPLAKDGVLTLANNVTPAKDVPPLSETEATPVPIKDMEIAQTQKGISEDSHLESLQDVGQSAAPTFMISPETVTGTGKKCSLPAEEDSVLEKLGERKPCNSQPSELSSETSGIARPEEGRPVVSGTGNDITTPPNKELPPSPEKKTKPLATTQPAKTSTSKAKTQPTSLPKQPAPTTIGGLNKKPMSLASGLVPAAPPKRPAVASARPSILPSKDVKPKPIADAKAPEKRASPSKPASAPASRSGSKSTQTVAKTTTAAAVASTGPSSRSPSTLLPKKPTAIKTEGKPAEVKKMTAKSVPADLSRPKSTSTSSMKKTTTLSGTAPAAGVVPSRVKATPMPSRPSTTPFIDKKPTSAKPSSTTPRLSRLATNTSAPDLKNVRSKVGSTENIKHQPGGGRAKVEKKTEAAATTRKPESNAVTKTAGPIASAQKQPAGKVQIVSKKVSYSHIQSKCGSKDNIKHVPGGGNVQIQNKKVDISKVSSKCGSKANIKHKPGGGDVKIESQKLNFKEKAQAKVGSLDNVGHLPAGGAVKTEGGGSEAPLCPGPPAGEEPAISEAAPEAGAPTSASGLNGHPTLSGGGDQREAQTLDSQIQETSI

log2 fold change, inactive:
MAPK14 (UniProt Q16539) -0.006
MAP4 (UniProt P27816) -0.017
MAGEA9 (UniProt P43362) 0.083
KIZ (UniProt Q2M2Z5) -0.105
MCOLN3 (UniProt Q8TDD5) -0.194
LYN (UniProt P07948) -0.024
LAMP2 (UniProt P13473) 0.023
LENG8 (UniProt Q96PV6) 0.131
MCUR1 (UniProt Q96AQ8) 0.018
LIMA1 isoform 4 (UniProt Q9UHB6) -0.119
MAGEA8 (UniProt P43361) 0.125
